DUSP3 inh: blocks the human dual specificity phosphatase VHR1 | 0.7% of 50,000 active | inhibition, % at 20 µM | P51452 | recombinant VHR phosphatase, colorimetric substrate read-out | AID 1992; in the data active = inhibition above about 60%
Target sequence (P51452 whole entry, looked up): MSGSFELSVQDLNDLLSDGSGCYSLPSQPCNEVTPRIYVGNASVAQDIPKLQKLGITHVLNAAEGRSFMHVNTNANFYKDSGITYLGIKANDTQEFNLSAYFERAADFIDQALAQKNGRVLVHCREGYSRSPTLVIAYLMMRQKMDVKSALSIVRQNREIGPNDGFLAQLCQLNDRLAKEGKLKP
Hits are given with their value; – = inactive. This is one part of a sample in which hits are shown more often than they occur.

SMILES | DUSP3 inh
Cc1ccc(C)c(OCCCCN2CCCC2)c1 | –
COc1ccc(CNC(=O)COc2ccccc2C)cc1 | –
O=C(Nc1ccc2nc(SCCOc3ccccc3)sc2c1)c1ccccc1Cl | –
CCOc1ccc(C(=S)N2CCOCC2)cc1 | –
COc1ccc(S(=O)(=O)/N=C2C=C/C(=N\S(=O)(=O)c3ccc(OC)cc3)C=C/2Cl)cc1 | –
CC1(C)C(=O)N(Cc2ccc([N+](=O)[O-])cc2)c2ccccc2N1C(=O)c1ccc(F)cc1 | –
CCOC(=O)c1sc(N/N=C/c2cccc(O)c2)nc1C | 96.7
O=C1/C(=C/c2ccc(Cl)cc2)SC(=S)N1CCS(=O)(=O)O | 80
O=C1/C(=C\c2ccccc2OS(=O)(=O)c2ccccc2)SC(=S)N1c1ccccc1 | –
Cc1ccc(-n2nc3cc(C)c(NC(=O)c4cc(Cl)ccc4Cl)cc3n2)cc1 | –
O=C1NC(=S)N(c2ccccc2)C(=O)/C1=C/c1cc(Cl)cc(Cl)c1O | –
CCOc1cc(C=C2C(=O)NC(=O)NC2=O)ccc1OCc1ccc(Cl)cc1 | –
Cc1ccc(C=C2C(=O)NC(=S)N(c3ccccc3Cl)C2=O)o1 | –
COc1ccc(C(=O)N2CCN(C(=O)c3ccccc3F)CC2)cc1OC | –
COc1cccc(/C=C2\SC(=O)N(CCC(=O)Nc3c(C)n(C)n(-c4ccccc4)c3=O)C2=O)c1 | –
COc1cc(CN2CCN(Cc3cc(OC)c(OC)c(OC)c3)CC2)cc(OC)c1O | –
N#CC(C#N)=C1C(Cl)=C(Cl)c2ccccc21 | 66.0
N#Cc1c(NC(=O)c2cnccn2)sc2c1CCCCCC2 | –
O=C1C(Cl)=CC(=NS(=O)(=O)c2ccccc2)C=C1Cl | 75.9
CCOC(=O)C1=C(O)/C(=C/c2ccc(-c3ccccc3)cc2)SC1=Nc1ccc(OC)cc1 | 115
C/C(=C\C(=O)OC1CC(C)(C)NC(C)(C)C1)NC1CC(C)(C)NC(C)(C)C1 | –
CCN(CC)c1ccc(NC(=O)c2ccc(-c3cccc(Cl)c3)o2)cc1 | –
CCOc1cc(/C=N/n2cnnc2)ccc1OCCOc1ccc(C)cc1 | –
Cc1cccc(N2C(=O)CC(n3c(C)nc4ccccc43)C2=O)c1 (stereo unspecified) | –
COC(=O)c1c(-c2ccc(C(C)(C)C)cc2)csc1N | 95
SMILES | DUSP3 inh
CCc1cc(=O)oc2cc(OCc3cccc(C)c3)ccc12 | –
O=C1c2ccc3c4c(ccc(c24)C(=O)N1c1ccccc1O)C(=O)N(c1ccccc1O)C3=O | –
O=C(COc1ccc(Cl)cc1Cl)Oc1ccccc1[N+](=O)[O-] | –
Cc1csc(NC(=O)c2ccc([N+](=O)[O-])cc2Cl)n1 | –
O=C(/C=C/c1ccccc1)NCc1ccc(Cl)cc1 | –
CCN1C(=O)/C(=C/c2ccc(C)o2)C(=O)NC1=S | –
CCC(C)c1ccc(OCCOc2c(Cl)cc(/C=N/n3cnnc3)cc2OC)cc1 (stereo unspecified) | –
CN1C(=O)/C(=C\c2cc(Cl)ccc2OCc2ccc(F)cc2)SC1=S | –
O=C1CC(c2ccccc2F)c2cc(Br)c3ccccc3c2N1 (stereo unspecified) | –
COc1ccccc1OCCOc1c(Cl)cc(/C=N/n2cnnc2)cc1OC | –
CCN(C(=O)c1cc2cc(Cl)cc(Cl)c2oc1=O)c1ccccc1 | –
O=[N+]([O-])c1cn(Cc2ccc(F)cc2)cn1 | –
O=c1[nH]c(/C=C/c2ccccc2)c([N+](=O)[O-])c(=O)[nH]1 | –
COc1ccc(CCNC(=O)COc2ccccc2OC)cc1 | –
O=C(O)C1C2CC/C=C\CC/C=C/CCC21 (stereo unspecified) | –
CCOc1ccc(N2Cc3ccccc3C2)cc1 | –
O=C1C(=O)c2ccccc2C(Cl)=C1Cl | –
CCOC(=O)C1=NNC(C(=O)c2ccc(OC)cc2)C1c1ccccc1Cl (stereo unspecified) | 104.7
CCOC(=O)C1NN=C(C(=O)c2ccc(OC)cc2)C1c1ccccc1Cl (stereo unspecified) | –
O=C(/C=C/c1ccc(-c2ccccc2[N+](=O)[O-])o1)Nc1ccc(-c2nc3ccccc3o2)cc1 | 106
COc1ccccc1N1C(=O)CC(SC(=NCCc2ccccc2)Nc2ccccc2)C1=O (stereo unspecified) | –
Cc1ccc(NCC(=O)N/N=C\c2ccccc2OCC(=O)O)cc1 | –
Cc1ccsc1/C=C1\SC(=S)N(CCC(=O)O)C1=O | –
O=C(NCC1CCCO1)c1ccc(Cl)c(Cl)c1 (stereo unspecified) | –
COc1ccc(NC(=O)CN(c2ccccc2)S(=O)(=O)c2ccccc2[N+](=O)[O-])c(OC)c1 | –
SMILES | DUSP3 inh
COc1ccc(-c2csc(Nc3ccc(N)cc3)n2)cc1OC | 90
COc1cccc(OCCOc2ccc(/C=N/n3cnnc3)cc2OC)c1 | 116
C=CCNC(=O)CN(c1ccc(Oc2ccccc2)cc1)S(C)(=O)=O | –
Cc1c(OCC(=O)OC(C)C)ccc2c3c(c(=O)oc12)CCCC3 | –
Brc1ccc(OCCCN2CCCC2)cc1 | –
COc1ccc(Nc2nc(-c3ccc4ccccc4c3)cs2)cc1 | –
COc1ccc(-c2csc(-c3nc(-c4ccc(OC)c(OC)c4)cs3)n2)cc1OC | –
O=C1CSC2(C(=O)Nc3ccccc32)N1c1cccc(Cl)c1 (stereo unspecified) | –
CCOc1ccc(C(=O)Nc2ccc(N3CCOCC3)c(Cl)c2)cc1Cl | –
O=c1[nH]c(/C=C/c2ccc(N3CCOCC3)c([N+](=O)[O-])c2)c([N+](=O)[O-])c(=O)[nH]1 | 80
CCC(C)N1C(=O)C(=O)N(C2CCCCC2)C1=O (stereo unspecified) | –

Bioassay records: PubChem BioAssay, Sanford-Burnham Center for Chemical Genomics
